Data from PubChem BioAssay AID2417 (National Center for Advancing Translational Sciences (NCATS), 2010).
About 4,300 (3.1%) of roughly 140,000 compounds were called active. About 21% were inconclusive and are not listed. Many of the other results were omitted from the sample, so actives are more common in it than they were. A number with no mark means an inactive call.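 How the source made its calls: active means readout at or below -70, meaning at least 70% loss of cells showing the perinucleolar compartment, a nuclear body marking cancer cells; inconclusive means readout between -30 and a set limit; inactive means the rest.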

assay: High Content Assay for Compounds that inhibit the Assembly of the Perinucleolar Compartment; details: PC3M PTB-GFP, PNC prevalence imaging, 16 h; at 10 µM; active compounds read low;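 further: plate controls were DMSO wells for no effect and camptothecin positive control wells for full effect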
Summary of the method: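 PC3M cells stably expressing PTB-GFP, 750–1000 cells/well, treated 16 h at 37 °C with compound (23 nl of library stock), in duplicate. After paraformaldehyde fixation and Hoechst stain, imaged at 20x; PNC prevalence scored by image analysis.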

Structure (SMILES) | activity change (PNC), negative = inhibition
CCOC(=O)c1c(-c2cccc(C)c2)csc1NC(=O)c1c(-c2ccccc2)noc1C | -101% (active)
COc1cccc(NC(=S)NCc2ccco2)c1 | 14.5%
Cc1cc(C(=O)COC(=O)CNC(=O)c2ccc(F)cc2)c(C)n1Cc1ccco1 | 8.75%
Cc1noc(NS(=O)(=O)c2ccc(NC(=O)C34CCC(CC3)C4)cc2)c1C | -120% (active)
CCOc1ccc2nc(NC(=O)c3cc([N+](=O)[O-])ccc3N3CCOCC3)sc2c1 | -84.5% (active)
CC(=O)CCC(=O)c1ccc2ccccc2c1 | 36.3%
COc1ccc(/C=N/NC(=O)c2ccccc2)cc1OS(=O)(=O)c1ccccc1 | 45.9%
Cc1ccc(C2=NN(C(=O)CSc3nc(N)cc(N)n3)C(c3ccco3)C2)cc1 (configuration not stated) | -113% (active)
COC(=O)C1C(=O)NCC1c1ccc(C)cc1 (configuration not stated) | -2.49%
CC(C)(C)C1CCC(=NNC(=O)c2ccc(Br)o2)CC1 (configuration not stated) | 30.8%
CC(=O)Nc1ccc(OC(=O)COc2ccc(Br)cc2)cc1 | 36.4%
CCOC(=O)C1=C(C)N=c2s/c(=C\C(=O)OC)c(=O)n2C1c1ccc(OC)cc1 (configuration not stated) | 0.912%
CCCN(CCC)C(=S)Nc1cc(C(=O)OC)ccc1C(=O)OC | 27.9%
CCOc1ccc(C(=O)Nc2cc(OC)ccc2OC)cc1 | -127% (active)
Cc1cc(C)cc(NC(=O)N2CCC(NC(=O)c3ccc(F)cc3)CC2)c1 | -20.1%
Cc1cc(Cl)ccc1NC(=S)NCCCN1CCCC1=O | 13%
N#C/C(=C/c1ccc(N2CCOCC2)o1)C(=O)N1CCOCC1 | 61.9%
O=C(Nc1nc(-c2ccc3c(c2)OCO3)cs1)c1ccncc1 | -83.5% (active)
COc1cccc(-n2c(SCC(=O)c3c[nH]c4ccccc34)nc3ccccc3c2=O)c1 | -15.1%
CC(C)CNC(=O)COC(=O)/C=C/c1ccco1 | 0.199%
CCOCc1nnc(NC(=O)CSc2ccc(C)cc2)s1 | -89.8% (active)
CCOC(=O)CC(NC(=O)C1c2ccccc2Oc2ccccc21)c1ccc(C)cc1 (configuration not stated) | -19.2%
O=c1c2c(ncn1Cc1ccccc1)nc1n2CCC1 | -8.18%
Cc1ccc(S(=O)(=O)N(C)C)cc1NC(=O)COC(=O)c1c(C)noc1C | -21.3%
Cn1c(=O)[nH]c(=O)c2c1nc(NCCCn1ccnc1)n2Cc1cccc(Br)c1 | -100% (active)

Structure (SMILES) | activity change (PNC), negative = inhibition
O=C(Oc1ccccc1Cl)c1ccc(N2CCOCC2)c([N+](=O)[O-])c1 | 20.3%
COc1ccc(C)cc1S(=O)(=O)N(CC(=O)Nc1cccc([N+](=O)[O-])c1)c1ccc(C)cc1 | -81.9% (active)
COc1ccc(C(=O)NNC(=S)NC(=O)c2ccccc2[N+](=O)[O-])cc1 | -4%
O=C(c1ccc(-n2cnnn2)cc1)N1CCN(C(c2ccccc2)c2ccccc2)CC1 | -100% (active)
O=C(Cc1ccccc1)NNS(=O)(=O)c1ccc([N+](=O)[O-])cc1 | 3.03%
O=C(CN1CCN(c2ccc(F)cc2)CC1)Nc1cccc(C(F)(F)F)c1 | -19.9%
Cc1ccccc1Nc1nc(N)nc(CSc2ccccc2)n1 | -3.06%
O=[N+]([O-])c1cccc(S(=O)(=O)N2CCCCCC2)c1 | -7.16%
Cc1ccc(-n2nc3cc(C)c(NC(=O)c4cccnc4)cc3n2)cc1 | 22.4%
COc1ccccc1-c1nnc(SCC(=O)Nc2cc(C)on2)o1 | -4.25%
O=C(NC1=NCCS1)[C@H](Cc1ccccc1)N1C(=O)c2ccccc2C1=O | 5.11%
Cc1ccc(S(=O)(=O)N2CCC(C(=O)N[C@@H](C)C(=O)NCc3ccco3)CC2)cc1 | 61.1%
Cc1c(Cl)c([N+](=O)[O-])nn1CCCC(=O)NC(C)c1ccccc1 (configuration not stated) | -83.2% (active)
O=C(CN1CCN(S(=O)(=O)c2ccc(F)cc2)CC1)Nc1ccccc1F | -12%
c1n[nH]c(NCc2ccc3c(c2)OCO3)n1 | -81.5% (active)
COC(=O)c1sccc1NC(=O)COc1ccc(Cl)cc1 | -3.53%
CCOC(=O)C1CCN(c2ncnc3c2oc2ccc(Br)cc23)CC1 | 11.1%
O=C(/C=C/c1cccs1)NCc1cccnc1 | -0.603%
COC(=O)c1sccc1NC(=O)c1cc(OC)c(OC)c(OC)c1 | 81.2%
COc1ccccc1N1CCN(CC(=O)NC(=O)NCc2ccco2)CC1 | -19.8%
Cn1nccc1CNC(=O)c1ccnn1C | 23.5%
COC(=O)Cc1ccc(N(Cc2ccccc2F)S(=O)(=O)c2ccc(Br)cc2)cc1 | -15.9%
COc1ccc(Nc2cc(C)nc(-n3nc(C)cc3C)n2)cc1 | -93.3% (active)
Cc1ccc2[nH]c(=O)c(CC=C(Cl)Cl)c(C)c2c1 | 8.75%
CC(=O)NC1=NN(C(C)=O)C(C)(CCS(=O)(=O)c2ccc(Cl)c(Cl)c2)S1 (configuration not stated) | 72.1%

Structure (SMILES) | activity change (PNC), negative = inhibition
Cc1nc(SCc2ccc(F)cc2)c([N+](=O)[O-])[nH]1 | 17.5%
Cc1scc(C(=O)NNC(=S)NCC(C)C)c1C | -6.46%
CCOC(=O)c1c(-c2ccc(C)cc2C)csc1NC(=O)CSc1nnnn1C | -85.2% (active)
Cc1[nH]c2ccccc2c1C(=O)CSCC(=O)O | -15.7%
COCC(=O)Nc1cc(C(=O)OC)cc(C(=O)OC)c1 | 0.32%
CCCCn1c(O)c(N=NC(=O)Cn2c(C(F)(F)F)nc3ccccc32)c2ccccc21 | -20%
CCCCc1cc2c(s1)CCCC/C2=N/O | 0.0645%
CC(C)(C)NCCCOc1ccc(Cl)cc1C(C)(C)C | -102% (active)
Cc1cccc(NC(=S)N(CCN(C)C)C(C)c2ccco2)c1 (configuration not stated) | 5.52%
COCC(=O)Nc1nnc(COc2ccccc2)s1 | 5.3%
O=C(NC1CCN(C(=S)NCc2ccco2)CC1)c1ccc(F)cc1 | -100% (active)
CC(C)(C)c1ccc(/C=C/C(=O)Nc2ncccn2)cc1 | 15.2%
Cc1cc(C)n(-c2cc(Oc3ccccc3)ncn2)n1 | 61.7%
CCCCc1cc(=O)oc2cc(C)cc(OCc3nn[nH]n3)c12 | 9.68%
O=C(OCC(O)C(O)COC(=O)c1ccccc1)c1ccccc1 (configuration not stated) | -83.5% (active)
O=C(CSc1nnc(SCc2ccc(Cl)cc2)s1)N/N=C/c1ccccc1Cl | -24.9%
N=c1c2c(-c3ccccc3)c(-c3ccccc3)oc2ncn1Cc1ccco1 | 34.2%
C/C(=N/NC(=O)c1ccc(Br)o1)c1ccc(C)o1 | -24.9%
O=C(Cc1cccs1)Nc1cccc(-c2nc3ccccc3[nH]2)c1 | 3.35%
CC(C)C1C2=C(CC(C)(C)CC2=O)ON1c1ccccc1 (configuration not stated) | -90.5% (active)
COCCCNC(=S)NC(=O)c1ccccc1 | -29.6%
CC1CN(C(=O)c2ccccc2NS(=O)(=O)c2cccc([N+](=O)[O-])c2)CC(C)O1 (configuration not stated) | 25.2%
COc1ccc2[nH]c(=O)c(CN(Cc3nnnn3CCc3ccccc3)CC3CCCO3)cc2c1 (configuration not stated) | -7.29%
CN1CCC(=NNC(=O)c2ccc(N(Cc3ccc(Cl)cc3)S(C)(=O)=O)cc2)CC1 | -4.47%
Cc1cc(C)cc(OCC(=O)NNC(=O)CCN2C(=O)c3ccccc3C2=O)c1 | 31.4%

Structure (SMILES) | activity change (PNC), negative = inhibition
COc1cc(C2C(N3C(=O)c4ccccc4C3=O)C(=O)N2c2ccc(C)c(C)c2)cc(OC)c1OC (configuration not stated) | 31.7%
O=C(COc1ccc(Cl)cc1)Nc1ccccc1CO | -92.3% (active)
CCCCOc1ccc(CSC(=N)N)cc1[N+](=O)[O-] | -6.06%
CCOC(=O)N1CCN(C(=O)C2CCN(Cc3ccc(OC)cc3OC)CC2)CC1 | 33.2%
COc1ccc(S(=O)(=O)Nc2ccc3oc(C)c(C(C)=O)c3c2)cc1 | 56.6%
O=C(COc1ccccc1)NCc1ccc2c(c1)OCO2 | 24%
CC(=O)Oc1cccc(N2C(=O)C3CC=C(Cl)CC3C2=O)c1 (configuration not stated) | -0.248%
CC(=O)c1sc(N/N=C\c2ccc(C)cc2)nc1C | 25.4%
Cc1cc(C)n(C(=O)c2ccc(S(=O)(=O)N3CCCC3)cc2)n1 | 5.75%
Cc1cnc(NC(=O)CSc2c(Cl)cccc2Cl)s1 | 79.3%
O=C(COC(=O)Cc1ccc(Br)cc1)Nc1c(F)c(F)c(F)c(F)c1F | 16.2%
O=C(OCN1C(=O)c2ccccc2C1=O)/C(=C\c1ccco1)NC(=O)c1ccccc1 | 73.8%
COc1ccc(Cl)cc1NC(=O)CNc1ccccc1F | -22.5%
O=C(COC(=O)/C=C/c1nc2ccccc2s1)Nc1ccccc1Oc1ccccc1 | -108% (active)
O=C1CC(NNc2ccccc2)C(=O)N1c1cccc(Cl)c1 (configuration not stated) | 44.7%
Cn1c(=O)c2c(nc(SCC(=O)Nc3ccccc3N3CCCCC3)n2C)n(C)c1=O | -26.8%
Cn1c(=O)c(Sc2ccc(Cl)cc2)c(O)c2ccccc21 | -25.4%
CCN(CC(=O)NC1CCS(=O)(=O)C1)S(=O)(=O)c1ccccc1 (configuration not stated) | -23.3%
COc1ccccc1-c1nnc(NC(=O)c2cccc(N3C(=O)CCC3=O)c2)o1 | -7.63%
CCOC(=O)c1c(C)[nH]c(C(=O)NCc2ccccc2OC)c1C | 4.85%
Cc1nn(-c2ccccc2)c(-n2cccc2)c1C(=O)O | 4.84%
CN(c1ccccc1)c1nc(N)c([N+](=O)[O-])c(NCc2ccco2)n1 | 22%
